Reference: PubChem BioAssay (NCATS)
Where “and” joins values, the source holds several entries; their conditions need not be identical. Equal entries are not always repeated. Results filed as inconclusive are left out. Calls of active or inactive are those of the source. Unless noted, how the calls were made is not given here.

How the values were obtained:
[1] = qHTS Assay for Identifying Gametocytocidal Compounds (AID 743244; active means well fitted curve in the direction sought with a large enough effect; an effect the other way counts as inactive or inconclusive; further: potency means the concentration at half of the fitted maximal effect;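 on max response: on the % scale 0 is the no-effect control and ±100 the full control effect; actives lower the fluorescent signal which means gametocytes are killed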); conditions: P. falciparum 3D7 stage III-V gametocytes, alamarBlue, 72 h; max response: stronger effect = lower value
Outline: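 P. falciparum 3D7 stage III–V gametocytes (20,000 cells/well) were exposed to compounds for 72 h at 37 °C, 5% CO2. AlamarBlue was then added for 24 h; decreased resorufin fluorescence (Ex 525/Em 598 nm) indicated loss of viability.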

[2] = qHTS profiling for inhibitors of Plasmodium falciparum (3D7) proliferation (AID 743322);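 further: infected erythrocytes exposed to compound for 72 h before lysis; 100% = DMSO vehicle wells and 0% = 0.29 µM artemisinin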; conditions: P. falciparum 3D7 proliferation; at 28.7 µM (top of the series) unless noted
Outline: (§1)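 Parasite DNA was quantified by SYBR Green I fluorescence (ex 485, em 535 nm) after overnight lysis in saponin/Triton buffer at room temperature. Cultures at 0.3% parasitemia and 2.5% hematocrit were first exposed to compound for 72 h at 37 C; signals were normalised to artemisinin (0.29 uM) and vehicle wells.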

[3] = qHTS profiling for inhibitors of Plasmodium falciparum (DD2) proliferation (AID 743323); conditions: lower = more inhibition; at 28.7 µM (top of the series) unless noted
Outline: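 Parasite DNA quantified by SYBR Green fluorescence (ex 485, em 535 nm) after saponin/Triton lysis and overnight dark incubation. Cultures: 0.3% parasitemia, 2.5% hematocrit, 72 h, 37 C; data scaled between DMSO and 0.29 uM artemisinin.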

[4] = qHTS profiling for inhibitors of Plasmodium falciparum (HB3) proliferation (AID 743324; active means well fitted curve in the direction sought with a large enough effect; an effect the other way counts as inactive or inconclusive;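 further: 100% = DMSO vehicle wells and 0% = artemisinin-treated control wells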); conditions: Plasmodium falciparum HB3 blood-stage proliferation; at 28.7 µM (top of the series) unless noted
Outline: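 SYBR Green fluorescence (485 ex/535 em) of lysed cultures, incubated overnight at room temperature in the dark, quantifies parasite DNA. Infected erythrocytes at 0.3% parasitemia and 2.5% hematocrit were exposed 72 h; values normalized to DMSO and 0.29 uM artemisinin controls.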

[5] = qHTS profiling of the MIPE4 collection as inhibitors of Plasmodium falciparum (3D7) proliferation (AID 743344);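 further: scaled between DMSO vehicle wells and 0.29 µM artemisinin as full inhibition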; conditions: P. falciparum 3D7 in erythrocytes, SYBR Green DNA fluorescence, 72 h; at 28.5 µM (top of the series) unless noted
Outline: as §1

[6] = qHTS profiling of the MIPE4 collection as inhibitors of Plasmodium falciparum (DD2) proliferation (AID 743345); conditions: P. falciparum Dd2 in erythrocytes, SYBR Green DNA, 72 h; at 28.5 µM (top of the series) unless noted
Outline: as §1

[7] = qHTS profiling of the MIPE4 collection as inhibitors of Plasmodium falciparum (DD2) proliferation (Rep 2) (AID 743346); conditions: P. falciparum Dd2 in erythrocytes, SYBR Green DNA, 72 h; at 28.5 µM (top of the series) unless noted
Outline: as §1

[8] = qHTS profiling of the MIPE4 collection as inhibitors of Plasmodium falciparum (HB3) proliferation (AID 743347);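 further: plate controls were DMSO vehicle wells for no effect and artemisinin wells for full effect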; conditions: P. falciparum HB3 in erythrocytes, SYBR Green DNA, 72 h; at 28.5 µM (top of the series) unless noted
Outline: as §1

[9] = High-throughput drug toxicity screening in the BPDCN cell line Gen2.2 (AID 1224824); conditions: Gen2.2 BPDCN cells; at 45.8 µM (top of the series) unless noted;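 further: cells exposed to compounds for 48 h before reading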
Outline: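 Readout is ATP luminescence from Gen2.2 cells after two days of drug exposure in serum-containing medium at 37 °C. Values express percent activity, with vehicle defining full signal and 9.2 uM bortezomib defining zero.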

[10] = High-throughput drug toxicity screening in the BPDCN cell line Cal-1 (AID 1224825); conditions: Cal-1 BPDCN cell viability, qHTS; at 45.8 µM (top of the series) unless noted
Outline: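 Percent activity derived from CellTiter-Glo luminescence, scaling DMSO to 100% and 9.2 uM final bortezomib to 0%. BPDCN Cal-1 cells (500/well, RPMI plus 10% FBS) incubated with compounds 48 hours at 37C before reading.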

[11] = qHTS assay for measurement of the activity of small molecule inhibitors on Zika virus induced Caspase-3 activity in human iPSC derived neural progenitor cells (hNPCs) (AID 1224857; active means well fitted curve in the direction sought with a large enough effect; an effect the other way counts as inactive or inconclusive; further: % of control where 0% means no effect; nearly all actives have a fitted effect of over 65% in size)
Outline: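 hNPCs seeded 350 cells/well, cultured 16–20 h; compounds added 1 h before ZIKV (2 FFU/cell), 37 C 6 h. Caspase-Glo 3/7 luminescence after 30 min RT; % inhibition from induction scaled to uninfected (0%) and infected (100%) wells.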

[12] = qHTS assay for measurement of the activity of small molecule inhibitors on Zika virus induced Caspase-3 activity in human astrocytoma cells (AID 1224859; active means well fitted curve in the direction sought with a large enough effect; an effect the other way counts as inactive or inconclusive;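 further: plate controls were ZIKV-infected untreated cells for no effect and uninfected cells for full effect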)
Outline: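 Luminescence read-out (Caspase-Glo 3/7, 30 min RT) of caspase activity in SNB-19 cells infected 6 h with ZIKV, 2 FFU/cell, after 1 h compound pretreatment; % inhibition from induction normalised to uninfected (0%) and infected (100%) wells.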

[13] = qHTS Screen of the MIPE 4.0 Collection Against Ewings Sarcoma (RDES) (AID 1259252; active means well fitted curve in the direction sought with a large enough effect; an effect the other way counts as inactive or inconclusive; further: nearly all actives have a fitted effect of over 35% in size; further: potency means the concentration at half of the fitted maximal effect)
Outline: (§2)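 After a 4 h attachment period in RPMI/5% FBS, cells were pin-dosed with test compounds; DMSO served as negative and 9.2 uM bortezomib (final) as positive control. Luminescent CellTiter-Glo signal at 48 h defined viability.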

[14] = qHTS Screen of the MIPE 4.0 Collection Against Ewings Sarcoma (TC71) (AID 1259253; active means well fitted curve in the direction sought with a large enough effect; an effect the other way counts as inactive or inconclusive; further: nearly all actives have a fitted effect of over 40% in size; further: potency means the concentration at half of the fitted maximal effect)
Outline: as §2

[15] = qHTS Screen of the MIPE 4.0 Collection Against Ewings Sarcoma (EW8) (AID 1259255; active means well fitted curve in the direction sought with a large enough effect; an effect the other way counts as inactive or inconclusive; further: nearly all actives have a fitted effect of over 35% in size; further: potency means the concentration at half of the fitted maximal effect;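 on viability: 100% = DMSO-treated cells and 0% = medium-only wells without cells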)
Outline: as §2

[16] = molecular target: Hexokinase-4 (Homo sapiens) + Glucokinase regulatory protein (Homo sapiens) (UniProt P35557+Q14397); test: qHTS assay for inhibitors of recombinant human GCK-GKRP interaction: HTRF assay (AID 743207; active means well fitted curve in the direction sought with a large enough effect; an effect the other way counts as inactive or inconclusive;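 further: 0% = DMSO with GCK present and -100% = DMSO wells lacking GCK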)
Outline: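 Titration screening format: recombinant GST-GCK and FLAG-GKRP at 5 nM, S6P at 2 uM, labelled anti-tag antibodies, 60 min at RT, dual-wavelength HTRF readout.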

Chain of Hexokinase-4 (Homo sapiens) + Glucokinase regulatory protein (Homo sapiens) (P35557 whole entry, looked up): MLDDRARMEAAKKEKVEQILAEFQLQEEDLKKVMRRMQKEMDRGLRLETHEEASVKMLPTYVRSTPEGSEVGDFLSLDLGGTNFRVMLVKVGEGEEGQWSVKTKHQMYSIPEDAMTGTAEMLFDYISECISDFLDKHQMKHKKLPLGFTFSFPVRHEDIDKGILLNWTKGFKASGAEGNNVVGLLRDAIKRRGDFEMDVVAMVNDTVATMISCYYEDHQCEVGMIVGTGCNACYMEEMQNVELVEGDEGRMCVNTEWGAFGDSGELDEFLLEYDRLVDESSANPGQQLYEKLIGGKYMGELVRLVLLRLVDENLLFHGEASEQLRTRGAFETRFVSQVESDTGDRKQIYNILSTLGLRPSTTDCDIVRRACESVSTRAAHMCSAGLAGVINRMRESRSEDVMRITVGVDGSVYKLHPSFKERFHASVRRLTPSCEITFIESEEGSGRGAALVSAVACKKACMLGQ
Chain of Hexokinase-4 (Homo sapiens) + Glucokinase regulatory protein (Homo sapiens) (Q14397 whole entry, looked up): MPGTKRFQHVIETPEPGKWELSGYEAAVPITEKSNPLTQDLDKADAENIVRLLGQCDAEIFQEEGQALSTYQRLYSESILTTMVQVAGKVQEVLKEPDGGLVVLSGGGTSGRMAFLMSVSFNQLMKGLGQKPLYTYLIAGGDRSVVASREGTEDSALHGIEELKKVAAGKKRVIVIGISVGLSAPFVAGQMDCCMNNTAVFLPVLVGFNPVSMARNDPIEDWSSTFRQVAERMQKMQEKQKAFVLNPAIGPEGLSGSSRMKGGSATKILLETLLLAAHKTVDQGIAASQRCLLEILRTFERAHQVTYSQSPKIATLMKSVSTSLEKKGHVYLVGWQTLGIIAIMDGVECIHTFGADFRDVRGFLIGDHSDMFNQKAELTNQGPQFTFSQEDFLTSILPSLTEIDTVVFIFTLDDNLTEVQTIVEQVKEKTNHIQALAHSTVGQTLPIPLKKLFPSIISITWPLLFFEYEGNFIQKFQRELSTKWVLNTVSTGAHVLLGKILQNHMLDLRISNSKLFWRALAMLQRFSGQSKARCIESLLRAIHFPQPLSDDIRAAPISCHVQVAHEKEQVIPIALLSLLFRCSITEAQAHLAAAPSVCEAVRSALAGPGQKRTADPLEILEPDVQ

SMILES | max response [1] | remaining parasite growth % (stronger effect = lower value) [2] | activity, percent of control [3] | remaining proliferation (% of control), lower = more inhibition [4] | parasite growth, % of DMSO control [5] | parasite growth remaining, % of DMSO control (lower = more inhibition) [6] | parasite growth, % of control (lower = inhibition) [7] | growth, % of control [8] | cell viability, % of control (lower = more cytotoxic) [9] | viability (% of control) [10] | Potency [11] | Potency [12] | Potency [13] | Potency [14] | Potency [15] | outcome [16] | Potency [1]
O=C(O)CCc1ccc(NCc2cccc(Oc3ccccc3)c2)cc1 | 20.3% (inactive) | 29.5% | 102% | 98.6% | 93.6% | 87.8% | 210% | 76.8% | 132% | 108% | inactive | inactive | inactive | inactive | inactive |  | 
OC(CCN1CCCCC1)(c1ccccc1)C1CC2C=CC1C2 (stereo unspecified) | -9.9% (inactive) |  |  |  | 38.1% | 75.2% |  | 35.8% | 127% | 107% | inactive | inactive | inactive | inactive | inactive | inactive | 
OC(CN1CCC(Cc2ccc(F)cc2)CC1)c1ccc(Cl)cc1 (stereo unspecified) |  | 1.14% and 5.06% | 1.06% and 4.92% |  | 9.22% | 8.62% |  | 46.6% | 156% | 99.3% | inactive | inactive | inactive | inactive | inactive | inactive | 7.43 µM (active)
Cc1cc(SCc2sc(-c3ccc(C(F)(F)F)cc3)nc2C)ccc1OCC(=O)O |  | 106% and 98.8% | 99.9% and 82.6% | 77.3% and 39.3% | 64.2% | 96.2% | 50.7% | 96.6% | 101% | 114% | inactive | inactive | inactive | 16.6 µM (active) |  |  | 
O=C(NOC[C@H](O)CO)c1ccc(F)c(F)c1Nc1ccc(I)cc1F | 24.9% (inactive) | 106% | 98.3% |  | 86.4% | 102% |  | 97.2% | 14.5% | 41.6% | inactive | inactive | 23.5 µM (active) |  |  |  | 
CN(C(=O)c1ccc(F)cc1C(F)(F)F)C1CCN(c2nnc(-c3ccnn3C)c3ccccc23)CC1 | 1.04% (inactive) | 59.4% | 71.6% |  | 16.1% | 61.1% |  | 21.1% | 13.6% | 80.2% | inactive | inactive | 20.9 µM (active) |  |  |  | 
CC1(C)Cc2c(-c3ccccc3)c(-c3ccc(Cl)cc3)c(CC(=O)O)n2C1 | 1.94% (inactive) | 6.49% | 13.4% | 7.77% | 61% | 90.7% |  | 82.7% | 71.9% | 78.3% | inactive | inactive |  | 16.6 µM (active) |  |  | 
CC(C)C[C@H](NC(=O)[C@@H](O)[C@H](N)Cc1ccccc1)C(=O)O | -20.9% (inactive) and 9.59% (inactive) | 2.82% | 6.99% | 5.96% | 7.87% | 10.1% | 16% | 6.17% | 103% | 38.3% | inactive | inactive | 23.5 µM (active) | 26.4 µM (active) |  | inactive | 
COc1cc2c(cc1OC)CN(CCc1ccc(NC(=O)c3cccc4c(=O)c5cccc(OC)c5[nH]c34)cc1)CC2 |  | -0.733% | 0.466% | -0.901% | 5.92% | 7.47% | 10% | 4.23% | 238% | 104% | inactive | inactive | 10.5 µM (active) | 20.9 µM (active) |  |  | 
Cc1cc2c(F)c(Oc3ncnn4cc(OC[C@@H](C)O)c(C)c34)ccc2[nH]1 |  | 101% | 101% | 75.1% | 46.6% | 93.1% | 54.4% | 76.7% | 249% | 71.2% | inactive | inactive | 2.35 µM (active) | 13.2 µM (active) | 20.9 µM (active) |  | 
CCOc1ccc(Cc2cc([C@@H]3O[C@H](CO)[C@@H](O)[C@H](O)[C@@H]3O)ccc2Cl)cc1 | 10.7% (inactive) | 46.7% | 101% | 112% | 136% | 104% | 103% | 505% | 55.1% | 19.9% | inactive | inactive |  |  | inactive |  | 
c1ccc(-c2nn3c(c2-c2ccnc4cc(OCCN5CCOCC5)ccc24)CCC3)nc1 |  | 81.9% | 81.5% | 50.9% | 25.6% | 50.6% | 58.7% | 17.9% | 857% | 73.1% | inactive | inactive |  | 18.7 µM (active) |  |  | 
Cc1cc([C@@H](C)Nc2ccccc2C(=O)O)c2nc(N3CCOCC3)cc(=O)n2c1 |  | 50.6% | 29.8% | 31.4% | 5.01% [at 57.5 µM] | 16.9% [at 57.5 µM] | 7.39% [at 57.5 µM] | 3.82% [at 57.5 µM] | 13.7% [at 92.2 µM] | 27.7% [at 92.2 µM] | inactive | inactive | 3.03 µM (active) | 34 µM (active) | 42.9 µM (active) |  | 
C[C@@H]1CN(Cc2ccc(F)cc2)[C@@H](C)CN1C(=O)c1cc2c(C(=O)C(=O)N(C)C)cn(C)c2cc1Cl | 12.3% (inactive) | 69.2% | 79.8% | 52.3% | 49.5% | 83.2% | 48.6% | 47.5% | 160% | 70.3% | inactive | inactive |  |  | 23.5 µM (active) |  | 
Cc1c(CN2CCN(C(=O)C(C)C)CC2)sc2c(N3CCOCC3)nc(-c3cnc(N)nc3)nc12 |  | 12.2% | 23.2% | 8.2% | 12.5% | 25.7% | 14.5% | 4.71% | 2.32% | 3.99% | inactive | inactive | 0.0833 µM (active) | 0.148 µM (active) | 0.105 µM (active) |  | 
